Measured values taken from PubChem BioAssay AID651597 (National Center for Advancing Translational Sciences (NCATS), 2012).
About 390 (35%) of roughly 1,100 compounds were called active. Inconclusive results (about 30%) are left out. Calls follow the shape of the dose curve; as a rule, active = well fitted inhibition curve with a large enough effect; inconclusive = small, poorly fitted or top-dose-only effect; inactive = flat fitted curve, though single readings scatter. Some of the results follow.

Molecular target: Luciferin 4-monooxygenase (Photinus pyralis) (UniProt P08659)
Test: qHTS of Nrf2 Activators: Hit Validation in Secondary FLuc Assay; also: nearly all actives have a fitted effect of over 65% in size
Details: firefly luciferase inhibition counter-screen, luminescence; series mostly up to 57.5 µM; activity, negative = inhibition: at the top concentration
Method in brief: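 Counter-screen on purified firefly luciferase with ATP and D-luciferin at Km concentrations; compounds flagged if they inhibit the enzyme, indicating possible reporter stabilization rather than ARE activation.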
% is scaled to controls: 0 for no effect and ±100 for the full control effect; potency is read from the fitted curve at half-maximal effect.

Structure (SMILES) | Potency | activity, negative = inhibition
Cc1ccc2nc(/C(C#N)=C\c3ccc([N+](=O)[O-])o3)[nH]c2c1 | 8.49 µM (active) | 
COc1cc2c(cc1NC(=O)c1ccco1)CCCC2 | 7.57 µM (active) | 
O=C(CCS(=O)(=O)c1ccccc1)Nc1nc2ccc(F)cc2s1 |  | -26% (inactive)
CN(C)c1oc(/C=C/c2ccccc2)nc1C#N | 8.49 µM (active) | 
Cc1ccc(S(=O)(=O)c2nc(S(C)(=O)=O)sc2N2CCOCC2)cc1 |  | 7.7% (inactive)
Cc1cc(C)n2nc(-c3ccc(F)cc3)cc2n1 | 1.51 µM (active) | 
Cn1c(NCc2ccc3occc3c2)nc2cc(-c3cccc(C(F)(F)F)c3)sc2c1=O |  | -5.21% (inactive)
Cc1c(C(=O)NCc2ccco2)oc2c(Cl)cccc12 |  | -3.49% (inactive)
Cc1csc(-c2ccc3cc(Cl)cc(Cl)c3n2)n1 | 2.69 µM (active) | 
O=C(Nc1ncc2c(n1)-c1ccccc1CC2)c1cccs1 | 10.7 µM (active) | 
Nc1ccc2c(c1)Cc1c(F)cccc1-2 | 7.57 µM (active) | 
N#Cc1ccccc1N/C=C/C(=O)c1ccc(Cl)cc1 | 0.12 µM (active) | 
Cc1ccc(C(=O)Nc2nc(-c3ccco3)c(-c3ccco3)s2)o1 | 7.57 µM (active) | 
CCOC(=O)Cc1csc(NC(=O)/C=C/c2ccco2)n1 | 4.26 µM (active) | 
CC1(O)c2ccccc2C(=O)N1CCc1ccccc1F (configuration not stated) | 6.75 µM (active) | 
O=C(/C=C/c1ccco1)NCC(=O)N/N=C/c1ccc(Cl)cc1 |  | -29.4% (inactive)
Cc1ccc(C(=O)N/N=C/c2ccc(-c3ccc(Br)cc3[N+](=O)[O-])o2)o1 | 3.79 µM (active) | 
Cc1cccc(C)c1OCC(=O)N/N=C/C=C/c1ccco1 |  | -26.1% (inactive)
CN1C2CCC1/C(=C\c1ccc(F)cc1)C(=O)/C2=C/c1ccc(F)cc1 |  | 2.61% (inactive)
COc1cc2c(cc1NC(=O)c1ccccc1F)CCCC2 | 8.49 µM (active) | 
CC(C)(C)OC(=O)NCCC(=O)N/N=C/c1cccc2cccnc12 |  | -3.55% (inactive)
CN1CCN(C(=O)CCN2C(=O)/C(=C/c3cccc(Br)c3)SC2=S)CC1 |  | -25.4% (inactive)

Structure (SMILES) | Potency | activity, negative = inhibition
c1coc(-c2cnc3ccccc3n2)c1 | 2.69 µM (active) | 
Cc1cc(O)cc2c1C(=O)/C(=C/c1ccco1)O2 | 2.39 µM (active) | 
O=C(/C=C/c1ccc(-c2ccccc2[N+](=O)[O-])o1)c1ccccc1 | 5.36 µM (active) | 
CCCNC(=O)c1ccc(S(=O)(=O)c2ccc(OC)cc2)c([N+](=O)[O-])c1 |  | -1.58% (inactive)
COc1ccccc1NC(=O)c1cc(Cl)nc2ccccc12 |  | -5.47% (inactive)
Cc1csc(NC(=O)/C=C/c2ccco2)n1 | 3.01 µM (active) | 
O=C1C=C(C#Cc2ccccc2)C[C@@H](c2ccc(F)cc2)C1 |  | -5.22% (inactive)
COc1ccc(Cl)cc1C(=O)O/N=C(\N)c1ccc(Cl)cc1 | 9.53 µM (active) | 
COc1ccc(/C=C2/CCCC(CN(C)C)C2=O)cc1 (configuration not stated) | 3.38 µM (active) | 
O=C1C(Cl)=C(N2CCN(c3ccccc3[N+](=O)[O-])CC2)C(=O)c2ccccc21 | 1.2 µM (active) | 
Cc1ccc(NC(=O)/C=C/c2ccc([N+](=O)[O-])s2)cc1 |  | -2.01% (inactive)
O/N=C/c1ccc2cccc(OCc3ccccc3)c2n1 |  | -3.72% (inactive)
CCCN(C(=O)c1ccco1)c1nnc(-c2ccccc2C)s1 | 6.75 µM (active) | 
[O-][n+]1onc2c3cc(-c4ccccc4)nnc3ccc21 |  | -23.4% (inactive)
Cc1ccc2cc3c(NC(=O)c4ccco4)nn(C)c3nc2c1 | 12 µM (active) | 
C#CCSc1nc(-c2cccs2)ccc1C#N |  | -22.8% (inactive)
O=C(Nc1nnc(-c2ccccc2F)s1)C1CCCO1 (configuration not stated) | 10.7 µM (active) | 
Fc1ccc2nc(Nc3nc4c(F)cc(F)cc4s3)sc2c1 | 6.75 µM (active) | 
CSc1nsc(SC)c1NC(=O)Nc1ccccn1 |  | -27.9% (inactive)
O=C(Nc1cccc([N+](=O)[O-])c1)Nc1cccs1 | 10.7 µM (active) | 
c1ccc2c(-c3nc4ncccc4o3)cccc2c1 | 13.5 µM (active) | 
Cc1ccc2c(N)c(C(=O)c3ccccc3)sc2n1 | 9.53 µM (active) | 

Structure (SMILES) | Potency | activity, negative = inhibition
O=[N+]([O-])c1ccccc1/C=C/C=N/n1c(-c2ccco2)n[nH]c1=S | 7.57 µM (active) | 
O=C(NC(=S)Nc1cnc2ccccc2c1)c1ccccc1 | 3.38 µM (active) | 
COc1ccccc1C=Cc1ccnc2ccccc12 | 5.36 µM (active) | 
Cc1ccc2nsnc2c1NC(=S)NC(=O)c1ccco1 |  | -3.95% (inactive)
CS(=O)(=O)Cc1nc2ccccc2oc1=O |  | 0.923% (inactive)
C=C1C2=C(C(=O)N1OC)[C@@H](O)[C@@](C)(O)[C@@H](CCCCC)O2 |  | 1.91% (inactive)
COc1c(C(=O)Nc2nnc(C3CC3)s2)csc1Cl | 7.57 µM (active) | 
Cc1sc(NC(=O)c2ccco2)c(CN2CCCCC2)c1C |  | -22.7% (inactive)
O=C1c2cccc3cccc(c23)C(=O)N1CCCN(C(=O)c1cccs1)c1cccc(F)c1 |  | 5.37% (inactive)
CS(=O)(=O)N1CCN(c2ccccc2NC(=O)c2ccc([N+](=O)[O-])o2)CC1 |  | 3.04% (inactive)
C=C(C)CNC(=S)N/N=C(\C)c1ccc(Cl)s1 |  | -4.5% (inactive)
CSc1nsc(SC)c1C(=O)Nc1ccc(Cl)cc1 |  | -1.94% (inactive)
Nc1c(C(=O)C2CC2)sc2nc(-c3cccs3)cc(C(F)(F)F)c12 |  | -23.9% (inactive)
COc1ccccc1-c1nnc(NC(C)=O)s1 | 2.69 µM (active) | 
COC(=O)c1sccc1NC(=O)c1ccc(OC)c(OC)c1 |  | 1.53% (inactive)
Clc1ccc2nc(-c3ccco3)c(Cc3ccccc3)n2c1 | 10.7 µM (active) | 
O=C(Nc1ccccc1C(=O)N/N=C/c1ccco1)c1ccccc1 | 7.57 µM (active) | 
COc1ccccc1NC(=O)c1ncn(-c2ccccc2)n1 | 10.7 µM (active) | 
COc1ccc(OC)c(NC(=O)C(C#N)=Cc2ccco2)c1 | 9.53 µM (active) | 
CCCn1c(-c2cccs2)nc2nc3ccccc3nc21 | 12 µM (active) | 
N=c1oc2ccccc2cc1-c1nc(-c2ccccc2)cs1 | 2.69 µM (active) | 
COC(=O)CSc1nc2ccccn2c(=O)c1C=O |  | 6.66% (inactive)

Structure (SMILES) | Potency | activity, negative = inhibition
Clc1ccc(/C=C/c2ncc3ccccn23)cc1 | 1.51 µM (active) | 
O=C(/C=C/c1ccccc1Cl)Nn1cnc2ccccc2c1=O |  | -25.3% (inactive)
CC(=O)c1nn(-c2ccccc2)cc1C(=O)c1cccc(Br)c1 |  | -11% (inactive)
Cc1cccc(CC2S/C(=N/N=C/c3ccco3)NC2=O)c1 (configuration not stated) |  | -7.31% (inactive)
CC(=O)N1CCc2c(sc(NC(=O)CCS(=O)(=O)c3ccccc3)c2C#N)C1 |  | 2.37% (inactive)
Cc1cccc(-c2n[nH]c(=S)n2/N=C/C=C/c2ccco2)c1 | 10.7 µM (active) | 
COc1ccc2[nH]c3c(NCc4ccco4)ncnc3c2c1 | 4.78 µM (active) | 
Cn1c(=O)n(CCc2ccccc2)c(=O)c2c1nc1n2CCN1Cc1ccco1 |  | -19.5% (inactive)
CCCc1nc([N+](=O)[O-])c(S(=O)(=O)c2ccccc2)n1CC(C)C |  | -3.37% (inactive)
COC(=O)c1sccc1NC(=O)c1c(C)noc1C |  | 3.32% (inactive)
NS(=O)(=O)c1ccc(O)c(NC(=O)c2ccc([N+](=O)[O-])o2)c1 | 16.9 µM (active) | 
CC(=O)OC1(C(C)=O)CCC2C3CC(C(F)(F)F)C4=CC(=O)CCC4(C)C3CCC21C (configuration not stated) |  | -0.683% (inactive)
Cn1nc(C(=O)Nc2c(-c3ccccc3)nc3sccn23)c2ccccc2c1=O |  | -28.2% (inactive)
Cn1ccsc1=NC(=O)c1ccc([N+](=O)[O-])o1 |  | -21.8% (inactive)
COc1ccc(C2NC(=S)NC3=C2CCCC3=C2SCCS2)cc1 (configuration not stated) |  | -29.4% (inactive)
O=C1C2C3C=CC(C4CC34)C2C(=O)N1/N=C/c1ccc([N+](=O)[O-])o1 (configuration not stated) |  | -29.9% (inactive)
CCn1c(/C=C/c2ccccc2)nc2ccccc2c1=O |  | -25.2% (inactive)
COc1cc(/C=N/Nc2nc3ccccc3s2)ccc1OC(=O)c1ccccc1F | 5.36 µM (active) | 
Cc1ccc(NC(=O)CC2S/C(=N/N=C/c3ccco3)NC2=O)cc1Cl (configuration not stated) |  | -8.08% (inactive)
CCOc1ncccc1C(=O)NNC(=O)c1ccc(NS(=O)(=O)c2cccs2)cc1 |  | -0.928% (inactive)
COc1cc(-c2noc(-c3cccs3)n2)cc(OC)c1OC |  | -29% (inactive)
